Sampled rows, rich in hits. Any-hit rate of the full collection: about 2.3%.
TRPV1 ag: HTS Assay for Compounds that Act as Agonists of the Vanilloid Receptor 1; 0.19% of 320,000 active; TRPV1-expressing cells, Fluo-8 calcium influx, agonist mode; activation, % at 8.33 µM; in the data active means activation above about 80%; inconclusive means between about 30% and that limit; further: 0% is about no effect
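Fluo-8 calcium influx in TRPV1-expressing cells, kinetic read (ex 480/em 520 nm). Compound added and read 3 min for agonist activity, followed by capsaicin at EC20 final and 2 min further read for enhancement.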
TRPV1 PAM: HTS Assay for Compounds that Act as Potentiators of the Vanilloid Receptor 1; TRPV1-expressing cells, Fluo-8 calcium influx, capsaicin EC20 potentiation; 0.02% of 320,000 active; potentiation, % at 8.33 µM; in the data active means potentiation above about 80%; inconclusive means between about 30% and that limit; further: 0% is about no effect
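Fluo-8 calcium influx in TRPV1-expressing cells, kinetic read (ex 480/em 520 nm). Compound added and read 3 min for agonist activity, followed by capsaicin at EC20 final and 2 min further read for enhancement.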
FUS yeast rescue: qHTS for Suppressors of FUS Proteinopathy: Primary screen using FUS-linked yeast assay; S. cerevisiae FUS-expressing, growth rescue, OD600, 24 h; Potency, µM (top dose mostly 76.6 µM), actives largely listed as activators; 0.24% of 390,000 active;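 further: potency means the concentration at half of the fitted maximal effect; plate controls were DMSO vehicle for no effect and reference control for full effect; nearly all actives have a fitted effect of over 55% in size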
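Yeast FUS proteinopathy model; galactose-induced FUS (2%), starting OD 0.005. Cpds in dilution series, 24hr, 30C, 99% humidity. Abs 600 nm growth. Pos ctrl CP55940 (top 92uM final); neg ctrl DMSO.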
ELG1 DNA repair: qHTS screen for small molecules that inhibit ELG1-dependent DNA repair in human embryonic kidney (HEK293T) cells expressing luciferase-tagged ELG1. HEK293T ELG1-luciferase reporter, luminescence, 16 h; DNA damage induced by 5-fluorouridine. Potency, µM (top dose mostly 46.1 µM), without a hit: at the top dose activity change, negative = inhibition, usual class: inhibitors. 2.3% of 330,000 active. AID 504467, 2011; further: potency means the concentration at half of the fitted maximal effect; on the % scale 0 is the no-effect control and ±100 the full control effect; nearly all actives have a fitted effect of over 55% in size
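Reporter activity after DNA damage by 5-fluorouridine is monitored. Compound-treated cells incubate 16 hr at 37 °C, then ONE-Glo is added for 30 min before luminescence reading.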
Giardia killer: Small Molecules that selectively kill Giardia lamblia: qHTS; AID 540267, 2011; 0.15% of 340,000 active; Giardia lamblia trophozoite viability; activity change, % at 7.66 µM, hits read low; in the data active means activity change below about -80%; inconclusive means between about -30% and that limit;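 further: parasites exposed to compound for two days anaerobically before the ATP read; on the % scale 0 is the no-effect control and ±100 the full control effect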
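Killing of trophozoites was scored by loss of ATP luminescence after a 48 hrs anaerobic exposure to compounds at 37 deg C, using 100 cells per well.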
ELG1 FLuc counter: qHTS screen for small molecules that inhibit ELG1-dependent DNA repair: Hit Confirmation in Cell-Based Luciferin Assay | shares compounds with ELG1 DNA repair | cell-free firefly luciferase luminescence counter-screen, ViewLux | Potency, µM (top dose mostly 46.1 µM), for inactives: at the top dose activity change, negative = inhibition, hits mostly inhibitors | 3% of 350 active; further: potency means the concentration at half of the fitted maximal effect; on the % scale 0 is the no-effect control and ±100 the full control effect
ELG1 Luc conf: HTS assay for small molecules that inhibit ELG1-dependent DNA repair in human embryonic kidney (HEK293T) cells expressing luciferase-tagged ELG1: Hit Confirmation. Potency, µM (top dose mostly 46.1 µM), for inactives: at the highest dose activity change, negative = inhibition, most hits filed as inhibitors. shares compounds with ELG1 DNA repair. 68% of 670 active. AID 624248, 2012. HEK293T ELG1-luciferase levels, luminescence; cells co-treated with 5-fluorouridine; further: potency means the concentration at half of the fitted maximal effect; on the % scale 0 is the no-effect control and ±100 the full control effect; nearly all actives have a fitted effect of over 55% in size
Target sequence (Q96QE3 whole entry, looked up): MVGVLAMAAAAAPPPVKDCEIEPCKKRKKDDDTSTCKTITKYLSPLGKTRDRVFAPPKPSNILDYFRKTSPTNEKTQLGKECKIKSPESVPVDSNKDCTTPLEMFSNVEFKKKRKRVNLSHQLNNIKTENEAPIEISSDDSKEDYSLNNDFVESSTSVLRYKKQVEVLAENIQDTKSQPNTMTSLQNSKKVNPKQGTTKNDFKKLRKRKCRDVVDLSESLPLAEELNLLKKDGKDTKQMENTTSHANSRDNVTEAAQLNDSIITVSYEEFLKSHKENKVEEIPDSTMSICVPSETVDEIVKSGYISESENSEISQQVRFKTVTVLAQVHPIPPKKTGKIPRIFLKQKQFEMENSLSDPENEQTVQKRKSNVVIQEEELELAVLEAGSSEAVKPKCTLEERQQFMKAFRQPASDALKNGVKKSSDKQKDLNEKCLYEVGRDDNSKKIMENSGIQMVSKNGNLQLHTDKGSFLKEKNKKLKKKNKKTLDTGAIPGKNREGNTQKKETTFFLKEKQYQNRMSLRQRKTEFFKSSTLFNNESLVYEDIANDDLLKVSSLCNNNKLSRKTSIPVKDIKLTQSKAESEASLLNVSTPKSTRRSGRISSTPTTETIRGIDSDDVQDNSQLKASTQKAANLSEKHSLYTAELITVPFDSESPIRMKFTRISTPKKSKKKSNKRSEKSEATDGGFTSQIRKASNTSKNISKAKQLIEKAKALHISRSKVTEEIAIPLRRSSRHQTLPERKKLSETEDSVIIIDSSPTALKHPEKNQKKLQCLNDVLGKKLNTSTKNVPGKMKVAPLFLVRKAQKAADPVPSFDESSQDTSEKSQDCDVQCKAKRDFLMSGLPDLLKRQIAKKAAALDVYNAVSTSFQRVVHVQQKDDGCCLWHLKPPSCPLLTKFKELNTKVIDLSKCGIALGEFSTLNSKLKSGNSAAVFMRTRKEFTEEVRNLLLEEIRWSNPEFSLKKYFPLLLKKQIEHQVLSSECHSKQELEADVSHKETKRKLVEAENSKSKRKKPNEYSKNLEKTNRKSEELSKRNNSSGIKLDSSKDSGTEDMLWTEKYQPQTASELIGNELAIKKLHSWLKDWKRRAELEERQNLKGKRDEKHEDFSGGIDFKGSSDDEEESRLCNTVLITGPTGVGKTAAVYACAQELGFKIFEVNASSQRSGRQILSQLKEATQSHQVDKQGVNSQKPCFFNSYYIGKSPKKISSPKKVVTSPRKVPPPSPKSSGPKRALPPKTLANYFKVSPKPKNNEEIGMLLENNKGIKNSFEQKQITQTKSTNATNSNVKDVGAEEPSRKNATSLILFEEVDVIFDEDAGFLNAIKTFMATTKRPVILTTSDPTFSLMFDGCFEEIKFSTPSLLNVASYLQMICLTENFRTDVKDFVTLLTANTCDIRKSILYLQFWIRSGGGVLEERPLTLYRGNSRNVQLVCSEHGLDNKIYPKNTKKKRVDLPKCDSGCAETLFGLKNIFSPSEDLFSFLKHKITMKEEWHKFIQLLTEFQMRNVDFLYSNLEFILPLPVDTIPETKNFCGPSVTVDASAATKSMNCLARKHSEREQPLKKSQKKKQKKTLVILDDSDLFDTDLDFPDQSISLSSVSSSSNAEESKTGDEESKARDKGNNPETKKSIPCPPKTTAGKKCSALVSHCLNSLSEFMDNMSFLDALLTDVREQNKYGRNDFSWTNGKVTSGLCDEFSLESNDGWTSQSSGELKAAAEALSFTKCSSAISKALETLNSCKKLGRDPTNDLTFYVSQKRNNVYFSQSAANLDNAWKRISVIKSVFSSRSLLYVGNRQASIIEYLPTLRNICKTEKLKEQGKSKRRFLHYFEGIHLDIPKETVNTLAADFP
ELG1-Luc MMS: MMS-stimulated human ELG1 repair inhibition, confirmed. shares compounds with ELG1 DNA repair. HEK293T luciferase-tagged ELG1 level, MMS stimulated. Potency, µM (top dose mostly 46.1 µM), inactives show at the highest dose activity change, negative = inhibition, usual class: inhibitors. 53% of 670 active; further: potency means the concentration at half of the fitted maximal effect; on the % scale 0 is the no-effect control and ±100 the full control effect; nearly all actives have a fitted effect of over 60% in size
ELG1 5-FU: qHTS screen for small molecules that inhibit ELG1-dependent DNA repair: Hit Confirmation with 5FU Viability. shares compounds with ELG1 DNA repair. cell viability with 5-FU, ELG1-dependent repair. Potency, µM (top dose mostly 46.1 µM), without a hit: at the top dose activity change, negative = viability loss, actives largely listed as cytotoxic. 670 tested, under 10 active. AID 624250, 2012;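 further: ELG1-luc HEK293T cells cotreated with 5-fluorouridine at 10 µM final; potency means the concentration at half of the fitted maximal effect; viability measured 16 h after compound addition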
ELG1 MMS cell: qHTS screen for small molecules that inhibit ELG1-dependent DNA repair: Hit Confirmation with MMS Viability; shares compounds with ELG1 DNA repair; Cell viability with MMS, ELG1-dependent DNA repair; Potency, µM (doses to about 46.1 µM), for inactives: at the top dose activity change, negative = viability loss, most hits filed as cytotoxic; 33% of 670 active; AID 624251, 2012;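 further: ELG1-luc HEK293T cells co-treated with 10 µM MMS; potency means the concentration at half of the fitted maximal effect; viability read 16 h after compound addition; on the % scale 0 is the no-effect control and ±100 the full control effect; nearly all actives have a fitted effect of over 60% in size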
Cell viab unstim: qHTS screen for small molecules that inhibit ELG1-dependent DNA repair: Hit Confirmation with Unstimulated Viability Assay; shares compounds with ELG1 DNA repair; cell viability counter-screen, unstimulated, luminescence; Potency, µM (titrated, usually from 45.9 µM), without a hit: top-dose activity change, negative = loss of viability, usual class: cytotoxic; 8% of 900 active;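 further: potency means the concentration at half of the fitted maximal effect; compound exposure lasted 16 hours before reading; on the % scale 0 is the no-effect control and ±100 the full control effect; nearly all actives have a fitted effect of over 55% in size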
FLuc biochem: qHTS screen for small molecules that inhibit ELG1-dependent DNA repair: Hit Confirmation in Biochemical Luciferin Assay; shares compounds with ELG1 DNA repair; purified firefly luciferase, luminescence counter-screen; Potency, µM (highest dose often 57.5 µM), for inactives: at the highest dose activity, negative = inhibition, most hits filed as inhibitors; 10% of 350 active; AID 624253, 2012; further: potency means the concentration at half of the fitted maximal effect; on the % scale 0 is the no-effect control and ±100 the full control effect
* = called active by the depositor; i = inactive; ? = inconclusive; / = no result given. Unless noted, the call rests on the fitted dose curve; in most records, active means well fitted curve in the direction sought with a large enough effect; inconclusive means small, poorly fitted or top-dose-only effect, or another doubt; inactive means no such curve, though single readings can be large; an effect the other way counts as inactive or inconclusive.

SMILES	TRPV1 ag	TRPV1 PAM	FUS yeast rescue	ELG1 DNA repair	Giardia killer	ELG1 Luc conf	ELG1-Luc MMS	ELG1 5-FU	ELG1 MMS cell	Cell viab unstim	others
COc1ccc(NC(=O)C(NS(=O)(=O)c2cccc3nsnc23)C(C)C)cc1OC (stereo not drawn)	/	/	i	/	/	/	/	/	/	/
COc1ccc(-c2cc(C(F)F)n3ncc(C(=O)N4CCc5ccccc54)c3n2)cc1	2.6	-1.0	i	0.517µM*	-8.8	4.45µM*	?	?	?	-10.8%	ELG1 FLuc counter=19.1%;FLuc biochem=4.3%
COc1ccccc1N1CCN(C(=O)CCCN2C(=O)c3cccc4cccc(c34)C2=O)CC1	5.8	-11.1	i	4.61µM*	-19.7	7.91µM*	?	?	-4.1%	?
Cc1ccc2nc(-c3ccc(C)c(NC(=O)COc4ccc(Br)cc4)c3)oc2c1	/	/	/	/	/	/	/	/	/	-1.4%	ELG1 FLuc counter=68.1%;FLuc biochem=?
C(=C\c1c[nH]c2ccccc12)/c1ccc2ccccc2n1	/	/	/	/	/	/	/	/	/	?	ELG1 FLuc counter=-38.7%;FLuc biochem=0.116µM*
COc1cccc(N2CC(NS(=O)(=O)c3cccnc3)CC2=O)c1 (stereo not drawn)	3.0	16.8	i	4.11µM*	-4.4	27.1%	11.0%	4.0%	?	10.4%
C=CCOc1ccc(/C=C2\SC(N)=NC2=O)cc1OC	0.8	3.3	i	?	7.5	/	/	/	/	/
COc1cccc(CC(=O)O[C@@H]2CCC[C@@]3(C(=O)N(Cc4ccccc4)c4ccccc43)[C@H]2NC(=O)CCc2ccccc2)c1	/	/	i	/	/	/	/	/	/	/
COc1ccccc1NC(=O)c1sc2nc3c(c(C(F)(F)F)c2c1N)CN(C(C)=O)CC3	/	/	i	/	/	/	/	/	/	/
Cc1ccccc1NC(=O)CSc1nccn1C	/	/	i	/	/	/	/	/	/	/
